Assay outcomes from PubChem BioAssay.
APE1 inh: blocks human APE1 abasic DNA cleavage; recombinant APE1, TAMRA/BHQ-2 abasic DNA cleavage fluorescence; Potency, µM (doses to about 65.8 µM), for the others: at the top dose activity change, negative = inhibition, most hits filed as inhibitors; 350,000 compounds, 0.35% hits; AID 2517;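 further: potency means the concentration at half of the fitted maximal effect; plate controls were vehicle for no effect and reference inhibitor for full effect; nearly all actives have a fitted effect of over 55% in size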
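Kinetic fluorescence read (525 ex/598 em nm, three reads 60 s apart) of AP-site incision; signal = third minus first read. Enzyme 0.75 nM, dual-labelled THF duplex 50 nM, compound preincubation 15 min RT.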
Pol beta inh: DNA polymerase beta (human) inhibition | Potency, µM (doses to about 114 µM), for the others: at the highest dose activity change, negative = inhibition, usual class: inhibitors | AID 485314 | Pol beta primer extension/strand displacement, fluorescence kinetic | P06746 | 340,000 compounds, 1.3% hits; further: potency means the concentration at half of the fitted maximal effect; on the % scale 0 is the no-effect control and ±100 the full control effect
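Enzyme-only controls used 10 nM Pol beta; buffer lacking enzyme served as negative control. Compound preincubated 15 min, then 50 nM substrate added; 0 and 10 min reads at room temperature.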
GLS inh: blocks human kidney-isoform glutaminase activity | AID 624170 | GLS enzymatic activity, qHTS titration | 410,000 compounds, 0.21% hits | Potency, µM (highest dose often 45.5 µM), without a hit: at the top dose activity change, negative = inhibition, most hits filed as inhibitors | O94925; further: potency means the concentration at half of the fitted maximal effect; on the % scale 0 is the no-effect control and ±100 the full control effect
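Two-point fluorescence kinetic (t0, 30 min RT) for hKGA; glutamate detected via glutamate oxidase–HRP–Amplex Red. Substrate: 1 mM L-glutamine solution; buffer 45 mM KH2PO4, pH 8.2.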
Pol eta inh-1: inhibitors of human DNA polymerase eta | Q9Y253 | recombinant Pol eta, fluorescent DNA replication assay | Potency, µM (series often up to 114 µM), for the others: top-dose activity change, negative = inhibition, hits mostly inhibitors | 390,000 compounds, 1.2% hits; further: potency means the concentration at half of the fitted maximal effect; on the % scale 0 is the no-effect control and ±100 the full control effect
Target sequence (Q9Y253 whole entry, looked up): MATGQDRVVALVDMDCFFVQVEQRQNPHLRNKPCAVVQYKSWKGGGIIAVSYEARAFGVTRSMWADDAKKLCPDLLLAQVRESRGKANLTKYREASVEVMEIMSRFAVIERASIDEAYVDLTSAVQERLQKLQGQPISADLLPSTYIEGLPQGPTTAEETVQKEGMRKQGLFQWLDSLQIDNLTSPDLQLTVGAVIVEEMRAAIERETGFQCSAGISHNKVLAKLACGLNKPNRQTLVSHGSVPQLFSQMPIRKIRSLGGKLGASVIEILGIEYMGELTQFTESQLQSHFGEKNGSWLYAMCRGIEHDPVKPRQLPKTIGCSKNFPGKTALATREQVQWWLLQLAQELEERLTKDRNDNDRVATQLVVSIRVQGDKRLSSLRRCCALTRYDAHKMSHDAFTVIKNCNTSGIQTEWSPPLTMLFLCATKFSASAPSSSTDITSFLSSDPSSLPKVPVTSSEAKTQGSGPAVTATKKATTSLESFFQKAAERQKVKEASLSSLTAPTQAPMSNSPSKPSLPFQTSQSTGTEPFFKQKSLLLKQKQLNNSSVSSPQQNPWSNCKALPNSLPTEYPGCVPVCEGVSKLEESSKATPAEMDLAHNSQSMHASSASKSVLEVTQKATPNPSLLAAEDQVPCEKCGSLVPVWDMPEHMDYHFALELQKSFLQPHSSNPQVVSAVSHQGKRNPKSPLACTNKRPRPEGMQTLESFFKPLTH
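Pol eta (10 nM) was preincubated with compounds for 15 min at room temperature, after which fluorescent replication substrate (50 nM final) was added to start the reaction. Fluorescence was read kinetically at 0 and 10 min.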
Pol kappa inh-1: blocks human DNA polymerase kappa activity. purified Pol kappa, fluorescent DNA synthesis assay, 10 min. Potency, µM (top dose mostly 107 µM), inactives show at the highest dose activity, negative = inhibition, actives largely listed as inhibitors. 400,000 compounds, 0.53% hits; further: potency means the concentration at half of the fitted maximal effect; on the % scale 0 is the no-effect control and ±100 the full control effect
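Activity was followed as the change in fluorescence between reads at 0 and 10 min after starting the reaction with 50 nM substrate. Beforehand, 10 nM polymerase had been preincubated with compound for 15 min at room temperature.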
Pol iota inh: blocks human DNA polymerase iota activity. Potency, µM (top dose mostly 115 µM), inactives show at the top dose activity, negative = inhibition, most hits filed as inhibitors. Pol iota fluorescent replication assay, 10 min. Q9UNA4. 390,000 compounds, 1% hits; further: potency means the concentration at half of the fitted maximal effect
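Pol iota at 10 nM preincubated 15 min with compounds at room temperature; reaction started with fluorescent substrate, 50 nM final. Fluorescence read kinetically at 0 and 10 min; buffer-only wells as negative control.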
BAZ2B inh: inhibits human BAZ2B bromodomain, hit validation | shares compounds with Pol kappa inh-1 | AlphaScreen BAZ2B / biotin-H3K14Ac peptide displacement | Potency, µM, most hits filed as inhibitors | 25 compounds, 100% hits | AID 588809; calls by dose curve
BAZ2B bead ctr: AlphaScreen signal interference, BAZ2B hit counter-screen; 25 tested, under 10 active; AlphaScreen biotin-His6 peptide bead counterscreen, signal decrease; shares compounds with Pol kappa inh-1; Potency, µM (top dose mostly 57.1 µM), without a hit: at the top dose activity change, negative = inhibition, actives largely listed as inhibitors;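 active means clear concentration-dependent signal drop in the bead assay lacking the target, so a primary-screen artifact; inconclusive means weak, partial or single-dose response; inactive means no response, so a real primary hit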
TbPGK inh: TbPGK inhibition, hit validation. shares compounds with Pol kappa inh-1. TbPGK coupled GAPDH assay, Kinase-Glo luminescence. Potency, µM (titrated, usually from 57.5 µM), without a hit: top-dose activity change, negative = inhibition, most hits filed as inhibitors. 500 compounds, 79% hits. AID 686980; further: potency means the concentration at half of the fitted maximal effect; on the % scale 0 is the no-effect control and ±100 the full control effect; nearly all actives have a fitted effect of over 65% in size
POLI cherry-pick: Human Pol iota inhibitor confirmatory assay; 1,500 compounds, 77% hits; Potency, µM, most hits filed as inhibitors; shares compounds with Pol kappa inh-1; Pol iota primer extension, TAMRA/BHQ fluorescence; further: potency means the concentration at half of the fitted maximal effect
Pol kappa inh-2: Pol kappa (human) inhibition, cherry-pick confirmation. shares compounds with Pol eta inh-1. purified Pol-kappa, fluorescent strand-displacement substrate. Potency, µM, most hits filed as inhibitors. 920 compounds, 76% hits; further: potency means the concentration at half of the fitted maximal effect
Pol eta inh-2: confirmation of human DNA polymerase eta inhibitors; shares compounds with Pol eta inh-1; Pol eta primer extension, TAMRA/BHQ fluorescence, 10 min; Potency, µM, actives largely listed as inhibitors; 2,600 compounds, 64% hits; AID 720502; further: potency means the concentration at half of the fitted maximal effect
Starred values were filed as active, the others as inactive; ? = inconclusive; . = no result shown; [ ] = another dose, or the depositor's remark. An excerpt weighted towards active compounds, which were near 2.4% of everything screened. Unless noted, the call rests on the fitted dose curve; in most records, active means well fitted curve in the direction sought with a large enough effect; inconclusive means small, poorly fitted or top-dose-only effect, or another doubt; inactive means no such curve, though single readings can be large; an effect the other way counts as inactive or inconclusive.

SMILES | APE1 inh | Pol beta inh | GLS inh | Pol eta inh-1 | Pol kappa inh-1 | Pol iota inh | POLI cherry-pick | Pol eta inh-2 | others
O=C1NC(=O)N(c2ccccc2)C(=O)/C1=C\c1ccc([N+](=O)[O-])s1 | ? | ? | ? | 10µM* | 28µM* | ? | . | 34*
O=[N+]([O-])c1cc(Cl)c(Cl)c(Cl)c1 | -2% | . | . | . | . | . | . | .
COc1ccc(OC)c(NC(=O)COC(=O)c2cc3c(s2)CCC3)c1 | 12% | 7.9µM* | ? | 10µM* | 13µM* | 3.5µM* | 9.5* | 15* | BAZ2B inh=22*;BAZ2B bead ctr=?;TbPGK inh=4.6µM*
Cc1cc(=O)oc2cc(OCC(=O)N3CCCC3)ccc12 | -10% | . | -1% | -8% | 2% | ? | . | .
CN[C@H](C)Cc1ccccc1 | . | . | -6%[99.4 µM] | . | . | . | . | .
CC=C(C)C(=O)O[C@H]1C(C)=C2[C@@H]3OC(=O)[C@@](C)(O)[C@@]3(O)[C@@H](OC(=O)CCC)C[C@](C)(OC(C)=O)[C@@H]2[C@@H]1OC(=O)CCCCCCC | -6% | . | . | . | ? | . | . | .
S=C1CN=C(c2ccccc2Cl)c2cc(Cl)ccc2N1 | -7% | -25% | -10% | -31% | -7% | 75% | . | .
COc1ccc(NC(=O)CN2C(=O)C(C)N=C(c3ccccc3)c3ccccc32)cc1OC (centres undefined) | . | 8% | 0% | -16% | -4% | 11% | . | .
CC(Cc1ccc(O)cc1)NCC(O)c1ccc(O)c(O)c1 (centres undefined) | . | . | ? | 4µM* | . | . | 15* | 12* | Pol kappa inh-2=3.4*
NS(=O)(=O)c1ccc(-c2ccc(C=C3C(=O)NC(=O)NC3=O)o2)cc1 | -13% | 18% | 35% | 18% | -18% | ? | . | .
C[n+]1c(-c2ccccc2)c2cc(N)ccc2c2ccc(N)cc21 | 11µM* | 25µM* | -8% | ? | 25µM* | 8.9µM* | 17* | 67* | Pol kappa inh-2=2.4*
CC(=O)N1Cc2cnnn2-c2ccccc2C1(C)C#N (centres undefined) | . | . | 3% | -15% | -12% | 41% | . | .
O=C1NC(=O)N(Cc2ccccc2)C(=O)/C1=C\N1CCCc2ccccc21 | 4% | -9% | 29% | -11% | ? | ? | . | .
Cn1cccc1/C=C1/C(=O)NC(=S)N(Cc2ccc(F)cc2)C1=O | ? | ? | -21% | 13µM* | ? | 20µM* | 21* | 11*
O=C(Nc1ccc2oc(-c3cccnc3)nc2c1)c1ccc(-c2cccc(Cl)c2)o1 | . | ? | 2% | 71µM* | -17% | -7% | 42* | 76*
CCCCC(C)C(OC(=O)CC(CC(=O)O)C(=O)O)C(CC(C)CC(O)CCCCC(O)CC(O)C(C)N)OC(=O)CC(CC(=O)O)C(=O)O (centres undefined) | -2% | ? | -6% | ? | 79µM* | 19% | . | 76*
O=C1Nc2ccccc2/C1=C/c1nc2ccccc2c(=O)n1-c1ccc(O)cc1 | 2% | ? | -11% | ? | ? | 18µM* | . | ?
Cc1cccc(Oc2nc3c(C)cccn3c(=O)c2/C=C(\C#N)c2nc3ccccc3s2)c1 | . | -17% | -10% | 50µM* | -12% | -10% | . | ? | Pol kappa inh-2=42*
CCc1ccccc1N1C(=O)/C(=C/c2ccc(N3CCN(C)CC3)o2)C(=O)NC1=S | 1% | 10% | ? | 8.9µM* | 25µM* | 11µM* | 60* | 9.5*
O=C1NCN(c2ccccc2)C12CCN(C(c1nnnn1-c1ccc3c(c1)OCCO3)C1CC1)CC2 (centres undefined) | . | . | -3% | . | . | . | . | .
COc1ccc(S(=O)(=O)Nc2ccccc2OC)cc1N=Nc1c(O)[nH]c(=S)[nH]c1=O | -9% | . | 8% | 22µM* | ? | ? | 42* | ? | Pol kappa inh-2=42*
CC(C)c1ccc(N2C(=O)NC(=O)/C(=C/C=C/c3ccco3)C2=O)cc1 | ? | 32µM* | 4% | 11µM* | 40µM* | 13µM* | 75* | 30*
CN1/C(=C\C=C2C(=O)NC(=S)NC2=O)C(C)(C)c2ccccc21 | 3% | ? | 11% | 79µM* | 52% | -9% | ? | 85* | Pol kappa inh-2=60*
COc1ccc(OC)c(-n2c(O)c(C=Nc3c(C)n(C)n(-c4ccccc4)c3=O)c(=O)[nH]c2=O)c1 | 5% | -1% | 9% | -10% | -9% | -12% | . | .
NN=C1C(Cl)=C(Cl)C(Cl)=C1Cl | . | . | -1% | ? | . | . | 67* | ? | Pol kappa inh-2=?
SMILES | APE1 inh | Pol beta inh | GLS inh | Pol eta inh-1 | Pol kappa inh-1 | Pol iota inh | POLI cherry-pick | Pol eta inh-2 | others
COc1cccc(NC(=O)c2ccc3c(=O)n4nc(Nc5ccccc5OC)sc4nc3c2)c1 | . | -3% | -9% | ? | 3% | ? | . | .
CC1(C)OC(c2ccccc2)=C/C(=C/C=C2C(=O)NC(=S)NC2=O)O1 | -11% | 50µM* | -21% | ? | ? | ? | 67* | 76*
C/C=C/C=O | 2% | . | . | . | . | . | . | .
Cc1c(N=Cc2c(O)n(Cc3ccco3)c(=O)[nH]c2=O)c(=O)n(-c2ccccc2)n1C | -8% | ? | -7% | 18µM* | -29% | ? | . | ?
O=C1NC(=O)N(Cc2ccc(F)cc2)C(=O)/C1=C\C=C\c1ccco1 | ? | ? | 0% | 20µM* | ? | 14µM* | ? | 30*
N#CN=C1SCCN1Cc1ccc(Cl)nc1 | -3% | . | . | . | 14%[60.1 µM] | . | . | .
O=c1[nH]c(=O)n(C2CCCCCC2)c(O)c1C=NCc1cccnc1 | 1% | -1% | 1% | -12% | -4% | -22%[58.9 µM] | . | .
